Data reported in PubChem BioAssay (NCI).
About 83,000 compounds went through this panel and 20% of them were active in at least one assay; those are over-represented in the sample as a whole.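 Negative percent growth values reflect cell death: -40 means 40% of the cells present at the start died, and -100 means all died.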 A number with no mark means an inactive call. Active and inactive are the calls of the source. Rule for the calls: active = growth percent below 10; inactive = the rest.

Experiments:
Experiment in all cases: NCI-60 one-dose screen, 48 h (100 = growth as untreated, 0 = no growth, -100 = all killed)
Settings in all cases: 10 µM unless noted
[1] = tested on: T-47D breast
[2] = tested on: BT-549 breast
[3] = tested on: MDA-MB-435 melanoma
[4] = tested on: SW-620 colon
[5] = tested on: MCF7 breast
[6] = tested on: HCT-116 colon
[7] = tested on: HCC-2998 colon
[8] = tested on: KM12 colon

Work on `O=c1[nH]c(CN2CCN(c3ccccc3F)CC2)nc2sc3c(c12)CCC3` yielded a growth [1] of 99.1%, a growth [2] of 98.8% and a growth [3] of 118%. It also gave a growth [4] of 105%, a growth [5] of 107% and a growth [6] of 105%. For the same molecule, the growth [7] was 117% and the growth [8] was 106%.

For `CCCCCCC[C@@H](O)CC(=O)N[C@H](CCCCN)C(=O)N[C@H](Cc1c[nH]c2ccccc12)C(=O)NC(CCCCN)C(=O)N[C@H](CC(C)C)C(=O)N[C@H](Cc1ccccc1)C(=O)N[C@H](CCCCN)C(=O)N[C@H](CCCCN)C(=O)N[C@H](CC(C)C)C(=O)N1CCCC1C(=O)N[C@H](CCCCN)C(=O)N[C@H](Cc1ccccc1)C(=O)N[C@H](CC(C)C)C(=O)N[C@H](Cc1c[nH]cn1)C(=O)N[C@H](CC(C)C)C(=O)N[C@H](C)C(=O)N[C@H](CCCCN)C(=O)N[C@H](CCCCN)C(=O)N[C@H](Cc1ccccc1)C(=O)O` (stereo partly drawn), the growth [1] was -39.9% (active), the growth [2] was -43% (active) and the growth [3] was -38.7% (active). The growth [4] was -52.2% (active), the growth [5] was -23.8% (active) and the growth [6] was -35.7% (active). The growth [7] was -49.2% (active) and the growth [8] was -63% (active).

In the case of `COc1cc(C2C3=C(COC3=O)Nc3c2ccc2c3CCCC2)cc2c1OCO2` (stereo not drawn), the growth [1] is reported as 73.5%, the growth [2] is reported as 9.86% (active) and the growth [3] is reported as -16.9% (active). For the same molecule, the growth [4] was 23.1%, the growth [5] was 16.3% and the growth [6] was 0.327% (active). For the same molecule, the growth [7] was 5.11% (active) and the growth [8] was -34.8% (active).

Work on `C=C1C(=O)O[C@H]2[C@H]1CC/C(COC(=O)NCc1cc(OC)c(OC)c(OC)c1)=C\CC[C@@]1(C)O[C@@H]21` yielded a growth [1] of 34%, a growth [2] of 55.1% and a growth [3] of 62.8%. For the same molecule, the growth [4] was 15.6%, the growth [5] was 17% and the growth [6] was 18.7%. For the same molecule, the growth [7] was 101% and the growth [8] was 92%.

`C=C1C(=O)O[C@H]2[C@H]1CC/C(COC(=O)NCCc1ccc(OC)cc1)=C\CC[C@@]1(C)O[C@@H]21` was tested, and the growth [1] was -5.43% (active), the growth [2] was 8.9% (active) and the growth [3] was 21.5%. The growth [4] was -65.6% (active), the growth [5] was 2.77% (active) and the growth [6] was -58.4% (active). For the same molecule, the growth [7] was 71.1% and the growth [8] was 56.9%.

For `Cc1ccc(-c2csc3nc(C)c(CCCl)c(=O)n23)cc1`, the growth [1] was 76.7%, the growth [2] was 119% and the growth [3] was 97.3%. It also gave a growth [4] of 99.2%, a growth [5] of 78.3% and a growth [6] of 89.4%. It also gave a growth [7] of 109% and a growth [8] of 103%.

With `COc1cccc(C2CC(=O)Nc3c2c(C)nn3-c2nc3ccccc3[nH]2)c1OC` (stereo not drawn) the growth [1] was 64.5%, the growth [2] was 87.1% and the growth [3] was 58.5%. For the same molecule, the growth [4] was 77.1%, the growth [5] was 62.5% and the growth [6] was 36.2%. It also gave a growth [7] of 120% and a growth [8] of 67.9%.

In the case of `COc1cc(C(=O)CCCl)ccc1O`, the growth [1] is reported as 94.7%, the growth [2] is reported as 112% and the growth [3] is reported as 103%. The growth [4] was 103%, the growth [5] was 80.2% and the growth [6] was 100%. For the same molecule, the growth [7] was 103% and the growth [8] was 97.1%.

For `COc1cccc(-c2nc3sccn3c2-c2ccnc(NCCCNS(=O)(=O)c3ccc(F)cc3)n2)c1`, the growth [1] was -8.19% (active), the growth [2] was 29.6% and the growth [3] was 25.2%. The growth [4] was 58.4%, the growth [5] was 39.9% and the growth [6] was 19.9%. It also gave a growth [7] of 82.4% and a growth [8] of 22.1%.

`COc1cc(-c2csc(NC(=O)Nc3ccc(Cl)cc3Cl)n2)cc(OC)c1OC` was tested, and the growth [1] was 26.6%, the growth [2] was 38.3% and the growth [3] was -7.76% (active). It also gave a growth [4] of 28.8%, a growth [5] of 11.8% and a growth [6] of 19.3%. It also gave a growth [7] of 60.1% and a growth [8] of 24.6%.

With `CC(C)[C@H](CO)Nc1nc(Nc2ccc(C(=O)NCCNS(=O)(=O)c3cccc4c(N(C)C)cccc34)c(Cl)c2)c2ncn(C(C)C)c2n1` the growth [1] was 20.6%, the growth [2] was -37.9% (active) and the growth [3] was 0.754% (active). The growth [4] was 4.97% (active), the growth [5] was 6.04% (active) and the growth [6] was 4.44% (active). The growth [7] was 15.7% and the growth [8] was -9.33% (active).

`O=S(=O)(NCCCNc1nccc(-c2c(-c3ccccc3)nc3sccn23)n1)c1ccc(F)cc1` was tested, and the growth [1] was 7.39% (active), the growth [2] was 54.3% and the growth [3] was 16.5%. For the same molecule, the growth [4] was 53.8%, the growth [5] was 31.6% and the growth [6] was 25.9%. It also gave a growth [7] of 86.4% and a growth [8] of 39.4%.

With `Nc1c(C(=O)Nc2c(Cl)cccc2Cl)sc2nc3c(cc12)CCCCC3` the growth [1] was 57.7%, the growth [2] was 52.6% and the growth [3] was 9.69% (active). It also gave a growth [4] of 46.1%, a growth [5] of 18.4% and a growth [6] of 62.3%. For the same molecule, the growth [7] was 57% and the growth [8] was 53.6%.

For `COc1ccc(NC(=O)CSc2nc3ccc(Cl)cc3c(=O)n2-c2ccccc2C(F)(F)F)c(OC)c1OC`, the growth [1] was 61.9%, the growth [2] was 72.8% and the growth [3] was 92.3%. It also gave a growth [4] of 94%, a growth [5] of 78.9% and a growth [6] of 70.1%. It also gave a growth [7] of 99% and a growth [8] of 95.7%.

`Cc1cc(C(=O)O)c(N)c(C)n1` gave a growth [1] of 112%, a growth [2] of 106% and a growth [3] of 107%. The growth [4] was 106%, the growth [5] was 93.6% and the growth [6] was 102%. The growth [7] was 111% and the growth [8] was 110%.

`CCOC(=O)CC(C#N)(CC(=O)OCC)C(=O)OCC` showed a growth [1] of 105%, a growth [2] of 106% and a growth [3] of 94.8%. For the same molecule, the growth [4] was 108%, the growth [5] was 101% and the growth [6] was 102%. For the same molecule, the growth [7] was 109% and the growth [8] was 106%.

With `N#Cc1ccc(NC(=O)c2ccc3cccnc3c2O)cc1` the growth [1] was 27.3%, the growth [2] was 27.7% and the growth [3] was 26.2%. For the same molecule, the growth [4] was 23.1%, the growth [5] was 15.8% and the growth [6] was 20.3%. The growth [7] was 44.6% and the growth [8] was 25.7%.

`COc1cc2c3c(c(=O)oc2cc1OS(=O)(=O)c1ccc(C(F)(F)F)cc1)CCCCC3` showed a growth [1] of 80.9%, a growth [2] of 75.4% and a growth [3] of 91.6%. For the same molecule, the growth [4] was 102%, the growth [5] was 89.6% and the growth [6] was 66.6%. The growth [7] was 97.6% and the growth [8] was 92.1%.

For `COc1ccc(-c2cn[nH]c2-c2cc(OC)c3c(c2)OCO3)cc1`, the growth [1] was 44%, the growth [2] was 59.3% and the growth [3] was -55.4% (active). It also gave a growth [4] of 21.9%, a growth [5] of 13.1% and a growth [6] of 13.6%. It also gave a growth [7] of 16.8% and a growth [8] of 17.6%.

With `O=C(/C=C/CN1CCOCC1)Nc1cc2c(Nc3ccc(F)c(Cl)c3F)ncnc2cc1OCCOC(F)F` the growth [1] was 1.51% (active), the growth [2] was 54.3% and the growth [3] was 69.1%. The growth [4] was 89.7%, the growth [5] was 60.7% and the growth [6] was 49.4%. The growth [7] was 69.1% and the growth [8] was 74.1%.

With `CN(C)c1ccc(-c2ccc(-c3ccc(C(=N)N)cn3)o2)cc1` the growth [1] was -68.2% (active), the growth [2] was -11.8% (active) and the growth [3] was -84.2% (active). For the same molecule, the growth [4] was -72.6% (active), the growth [5] was -38.1% (active) and the growth [6] was -62.4% (active). For the same molecule, the growth [7] was -73.5% (active) and the growth [8] was -97% (active).

With `CC(=O)n1cc([C@H]2CC[C@H](c3cn(C(C)=O)c4ccccc34)c3c2[nH]c2ccccc32)c2ccccc21` the growth [1] was 50.8%, the growth [2] was 95.2% and the growth [3] was 93.1%. For the same molecule, the growth [4] was 90.3%, the growth [5] was 63.7% and the growth [6] was 63.9%. It also gave a growth [7] of 87.3% and a growth [8] of 64.4%.

`COc1c(NC[C@H]2OC(O)[C@H](O)[C@@H](O)[C@@H]2O)c(=O)c1=O` (stereo partly drawn) was tested, and the growth [1] was 95.3%, the growth [2] was 112% and the growth [3] was 98%. The growth [4] was 101%, the growth [5] was 103% and the growth [6] was 100%. For the same molecule, the growth [7] was 97.9% and the growth [8] was 111%.

With `O=c1[nH]c2ccccc2cc1-c1nnc(Cc2ccccc2)o1` the growth [1] was 42.2%, the growth [2] was 48.9% and the growth [3] was 52.9%. For the same molecule, the growth [4] was 45%, the growth [5] was 20.5% and the growth [6] was 7.52% (active). For the same molecule, the growth [7] was 78.9% and the growth [8] was 77.8%.

With `Cc1ccc(Cn2c(-c3nonc3N)nc3ccccc32)cc1` the growth [1] was 74.6%, the growth [2] was 68.3% and the growth [3] was -30.8% (active). The growth [4] was 28.4%, the growth [5] was 55.5% and the growth [6] was 58.2%. It also gave a growth [7] of 75.1% and a growth [8] of 31.6%.

With `COc1ccc(C(=O)/C=C/c2cccc([N+](=O)[O-])c2)c(OC)c1` the growth [1] was 26.6%, the growth [2] was 4.85% (active) and the growth [3] was 15.2%. The growth [4] was -67.4% (active), the growth [5] was 7.98% (active) and the growth [6] was -80.1% (active). The growth [7] was 36.6% and the growth [8] was 13.2%.

In the case of `O=C(CN1CCN(c2cc3c(cc2F)c(=O)c(C(=O)O)cn3C2CC2)CC1)Nc1ccc(C(=O)/C=C/c2ccc(Cl)cc2)cc1`, the growth [1] is reported as 106%, the growth [2] is reported as 91.1% and the growth [3] is reported as 101%. It also gave a growth [4] of 111%, a growth [5] of 91.7% and a growth [6] of 41.3%. For the same molecule, the growth [7] was 103% and the growth [8] was 120%.

With `Cc1ccc2c(c1)C(=O)C(c1c(-c3[nH]c(=O)c4ccc(C)cc4c3O)c(O)c3ccccc3c1O)=NC2=O` the growth [1] was 11.9%, the growth [2] was 32.7% and the growth [3] was 30.7%. The growth [4] was 7.11% (active), the growth [5] was 12.3% and the growth [6] was 12.9%. For the same molecule, the growth [7] was 62% and the growth [8] was 18.5%.

With `COc1ccc2c(c1)C(C)Cc1c(N(C)C)ncnc1N2C` (stereo not drawn) the growth [1] was 34.7%, the growth [2] was 17.7% and the growth [3] was -5.79% (active). For the same molecule, the growth [4] was 21.4%, the growth [5] was 19.5% and the growth [6] was 23.7%. For the same molecule, the growth [7] was 74.6% and the growth [8] was 23.6%.

`CCC(c1ccc(OC)cc1)C(CC)c1ccc(OCC[N+](C)(C)C)cc1` (stereo not drawn) was tested, and the growth [1] was 62.7%, the growth [2] was 57.2% and the growth [3] was 59.8%. The growth [4] was 70.6%, the growth [5] was 56.9% and the growth [6] was 89.6%. The growth [7] was 39.3% and the growth [8] was 49.4%.

`COc1cc2c(cc1OC)C1(C)N(CC2)C(=O)OC1(C)C` (stereo not drawn) showed a growth [1] of 98.4%, a growth [2] of 115% and a growth [3] of 113%. The growth [4] was 103%, the growth [5] was 91.3% and the growth [6] was 104%. The growth [7] was 102% and the growth [8] was 112%.
